The supplement of paper PMC13380429

Key:
[1] = system: Vero E6 infected with SARS-CoV-2; experiment: morphology score (similarity to uninfected cells); higher = more like uninfected cells; settings: 24 h
[2] = system: Vero E6 infected with SARS-CoV-2; experiment: SARS-CoV-2 infection rate relative to infected DMSO; higher = more infection, active = 60 or less; settings: 24 h

Structure (SMILES) | morphology score [1] | SARS-CoV-2 infection rate [2]
Cc1cc(O)c2c(c1)C(=O)c1cc(O)cc(O)c1C2=O [emodin] (10 µM) | 0.146 | 106% (inactive)
CC1(C)O[C@@H]2C[C@H]3[C@@H]4CCC5=CC(=O)CC[C@]5(C)[C@@]4(F)[C@@H](O)C[C@]3(C)[C@]2(C(=O)CCl)O1 [halcinonide] (10 µM) | 0.157 | 106% (inactive)
Cc1ccc(C(=O)C(C)CN2CCCCC2)cc1 (stereo not drawn) [tolperisone] (10 µM) | 0.383 | 83.5% (inactive)
CCc1ccc(/C=C2/SC(=S)NC2=O)cc1 (10 µM) | 0.0397 | 92.5% (inactive)
CCCOC(=O)c1ccccc1 [propyl-benzoate] (10 µM) | 0.105 | 90% (inactive)
COc1ccc(-c2coc3cc(O)ccc3c2=O)cc1 [formononetin] (10 µM) | 0.158 | 106% (inactive)
O=C1COc2nccc(-c3ccccc3F)c2CN1Cc1cc(C(F)(F)F)cc(C(F)(F)F)c1 (10 µM) | -0.194 | 108% (inactive)
CCOC(=O)n1ccn(C)c1=S [carbimazole] (10 µM) | 0.159 | 99% (inactive)
Oc1c(CN2CCCC2)cc(COCc2ccccc2)c2cccnc12 (10 µM) | 0.0259 | 104% (inactive)
CCN(CC)CCNC(=O)c1cc(S(C)(=O)=O)ccc1OC [tiapride] (10 µM) | 0.0888 | 98% (inactive)
CN(C)C/C=C/C(=O)Nc1ccc(C(=O)Nc2cccc(Nc3ncc(Cl)c(-c4c[nH]c5ccccc45)n3)c2)cc1 (10 µM) | -0.108 | 94% (inactive)
CNCCCCOc1ccccc1Cc1ccccc1 [bifemelane] (10 µM) | 0.517 | 65% (inactive)
C[C@H](NC(=O)Cc1cc(F)cc(F)c1)C(=O)N[C@@H]1C(=O)N(C)c2ccccc2-c2ccccc21 (10 µM) | 0.18 | 119% (inactive)
NC(=O)N1C(=O)/C(=C(\O)c2cccs2)c2cc(Cl)ccc21 [tenidap] (10 µM) | 0.0356 | 91% (inactive)
O=c1sn(-c2cccc3ccccc23)c(=O)n1Cc1ccccc1 [tideglusib] (10 µM) | 0.109 | 108% (inactive)
Clc1ccc(C(OCCN2CCCCC2)c2ccccc2)cc1 (stereo not drawn) [cloperastine] (10 µM) | 0.412 | 75.5% (inactive)
COc1ccc(/C=C\c2cc(OC)c(OC)c(OC)c2)cc1O [combretastatin-A-4] (10 µM) | 0.000765 | 98.5% (inactive)
CCC(CC)COC(=O)[C@H](C)N[P@](=O)(OC[C@H]1O[C@@](C#N)(c2ccc3c(N)ncnn23)[C@H](O)[C@@H]1O)Oc1ccccc1 [Remdesivir] (10 µM) | 0.761 | 26% (active)
O=C(N[C@H]1CN2CCC1CC2)c1cc2cccc(Cl)c2s1 (10 µM) | 0.352 | 86.5% (inactive)
O=C(O)P(=O)(O)O [foscarnet] (10 µM) | 0.202 | 98% (inactive)
NCC1CC(=O)N(Cc2ccccc2)C1 (stereo not drawn) [nebracetam] (10 µM) | 0.0779 | 102% (inactive)
CC(=O)N(CC(O)CN(C(C)=O)c1c(I)c(C(=O)NCC(O)CO)c(I)c(C(=O)NCC(O)CO)c1I)c1c(I)c(C(=O)NCC(O)CO)c(I)c(C(=O)NCC(O)CO)c1I (stereo not drawn) [iodixanol] (10 µM) | -0.0966 | 114% (inactive)
COc1ccc(C(=O)NCc2cccnc2)cc1C(=O)NCc1cccnc1 [picotamide] (10 µM) | -0.08 | 115% (inactive)
N#CC(C#N)=Cc1ccc(O)c(O)c1 [tyrphostin-AG-18] (10 µM) | 0.204 | 100% (inactive)
O=c1c(-c2ccc(O)cc2)coc2c([C@@H]3O[C@H](CO)[C@@H](O)[C@H](O)[C@H]3O)c(O)ccc12 [kakonein] (10 µM) | -0.0186 | 103% (inactive)
COc1ccc(N(C)c2nc(C)nc3ccccc23)cc1 [verubulin] (10 µM) | -0.0973 | 95% (inactive)
Nc1ccn([C@H]2CO[C@@H](CO)S2)c(=O)n1 [apricitabine] (10 µM) | 0.071 | 108% (inactive)
Cn1ncc2c(N3CCOCC3)nc(-c3cccc(O)c3)nc21 (10 µM) | -0.103 | 114% (inactive)
C[C@H](CSC(=O)c1ccccc1)C(=O)N1C[C@@H](Sc2ccccc2)C[C@H]1C(=O)O [zofenopril-calcium] (10 µM) | 0.0896 | 104% (inactive)
